According to PubChem BioAssay (Tox21):
Results filed as inconclusive are left out. Activity calls are given as the source filed them. Calls follow the shape of the dose curve; as a rule, active = well fitted curve in the direction sought with a large enough effect in the repeat runs; inconclusive = weak or mixed curves; inactive = no such curve, though single readings can be large; an effect the other way counts as inactive or inconclusive.

Tests used:
[1] = qHTS RealTime-Glo MT Cell Viability Assay in HepG2 cells - 40 hour (AID 1224870); also: nearly all actives have a fitted effect of over 50% in size
In short: (§1)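 HepG2 cells (600/well) mixed with RealTime-Glo MT reagent, settled 5 h at 37 C/5% CO2 before compound addition. Nonlytic NanoLuc luminescence from viable-cell prosubstrate reduction read repeatedly during 40 h treatment at 37 C.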

[2] = A CellTox Green Cytotoxicity Assay to monitor cytotoxicity in HEK293 cells - 40 hour (AID 1224871); also: nearly all actives have a fitted effect of over 45% in size
In short: (§2)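 HEK293 cells premixed with CellTox Green dye were seeded at 600 cells/well and left 5 h at 37 C/5% CO2 before pin transfer of 23 nL compound in DMSO. Fluorescence from dye bound to dead-cell DNA was read during 40 h treatment.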

[3] = qHTS RealTime-Glo MT Cell Viability Assay in HEK293 cells - 16 hour (AID 1224872); also: top concentration of the series differs between compounds; nearly all actives have a fitted effect of over 50% in size
In short: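 Nonlytic real-time viability readout: viable cells convert prosubstrate to NanoLuc substrate, giving luminescence proportional to live cell number. HEK293, 600 cells/well, compound added after 5 h, continuous culture at 37 C.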

[4] = qHTS RealTime-Glo MT Cell Viability Assay in HepG2 cells - 8 hour (AID 1224873); also: nearly all actives have a fitted effect of over 55% in size
In short: as §1

[5] = qHTS RealTime-Glo MT Cell Viability Assay in HEK293 cells - 40 hour (AID 1224874); conditions: RealTime-Glo luminescence; max response: active compounds read low; also: nearly all actives have a fitted effect of over 50% in size
In short: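 HEK293 cells mixed with RealTime-Glo reagents (NanoLuc plus cell-permeant prosubstrate) at 600 cells/well, preincubated 5 h at 37 C/5% CO2, then given 23 nL compound in DMSO. Nonlytic luminescence from viable cells was read at 0, 8, 16, 24, 32 and 40 h.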

[6] = A CellTox Green Cytotoxicity Assay to monitor cytotoxicity in HEK293 cells - 24 hour (AID 1224875); also: series mostly up to about 77 µM; nearly all actives have a fitted effect of over 45% in size
In short: as §2

[7] = A CellTox Green Cytotoxicity Assay to monitor cytotoxicity in HepG2 cells - 16 hour (AID 1224876); also: nearly all actives have a fitted effect of over 45% in size
In short: (§3)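 HepG2 cells were seeded together with the CellTox Green dye at 600 cells/well, left 5 h at 37 C/5% CO2, then given compounds in DMSO. Fluorescence from dye bound to dead-cell DNA was read repeatedly over 40 h of treatment at 37 C.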

[8] = qHTS RealTime-Glo MT Cell Viability Assay in HepG2 cells - 32 hour (AID 1224877); also: nearly all actives have a fitted effect of over 55% in size
In short: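 Luminescence read-out: viable HepG2 cells reduce a prosubstrate to a NanoLuc substrate, giving a signal proportional to live cell number. Reads taken at 0, 8, 16, 24, 32 and 40 h of compound exposure at 37 C.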

[9] = A CellTox Green Cytotoxicity Assay to monitor cytotoxicity in HepG2 cells - 24 hour (AID 1224878); also: nearly all actives have a fitted effect of over 45% in size
In short: as §3

[10] = A CellTox Green Cytotoxicity Assay to monitor cytotoxicity in HepG2 cells - 40 hour (AID 1224879); also: nearly all actives have a fitted effect of over 40% in size
In short: as §3
% is scaled to controls: 0 for no effect and ±100 for the full control effect.

CCCC(CCC)(C(=O)OCC)C(=O)OCC
inactive: Potency [1] | Potency [2] | Potency [3] | outcome [4] | max response [5] 0.553% | Potency [6] | Potency [7] | Potency [8] | Potency [9] | Potency [10]

CC(C)(CO)[C@@H](O)C(=O)NCCC(=O)O
inactive: Potency [1] | Potency [2] | Potency [3] | outcome [4] | max response [5] 4.63% | Potency [6] | Potency [7] | Potency [8] | Potency [9] | Potency [10]

FC(F)(F)C(F)(F)C(F)(F)C(F)(F)C(F)(F)C(F)(F)C(F)(F)C(F)(F)Br
inactive: Potency [1] | Potency [2] | Potency [3] | outcome [4] | max response [5] -0.235% | Potency [6] | Potency [7] | Potency [8] | Potency [9] | Potency [10]

CCCCC1CCC(=O)O1 (stereo not given)
inactive: Potency [1] | Potency [2] | Potency [3] | outcome [4] | max response [5] -3.25% | Potency [6] | Potency [7] | Potency [8] | Potency [9] | Potency [10]

COC(=O)C(C)O (stereo not given)
inactive: Potency [1] | Potency [2] | Potency [3] | outcome [4] | max response [5] 3.12% | Potency [6] | Potency [7] | Potency [8] | Potency [9] | Potency [10]

COc1ccccc1OCC(O)COC(N)=O (stereo not given)
inactive: Potency [1] | Potency [2] | Potency [3] | outcome [4] | max response [5] 12.1% | Potency [6] | Potency [7] | Potency [8] | Potency [9] | Potency [10]

CCCC1CCC(=O)O1 (stereo not given)
inactive: Potency [1] | Potency [2] | Potency [3] | outcome [4] | max response [5] 4.54% | Potency [6] | Potency [7] | Potency [8] | Potency [9] | Potency [10]

OCCN(CCO)CCN(CCO)CCO
inactive: Potency [1] | Potency [2] | Potency [3] | outcome [4] | max response [5] -1.3% | Potency [6] | Potency [7] | Potency [8] | Potency [9] | Potency [10]

CS(=O)(=O)c1ccc([C@@H](O)[C@@H](CF)NC(=O)C(Cl)Cl)cc1
inactive: Potency [1] | Potency [2] | Potency [3] | outcome [4] | max response [5] 11.3% | Potency [6] | Potency [7] | Potency [8] | Potency [9] | Potency [10]

ClC(Cl)Cl
inactive: Potency [1] | Potency [2] | Potency [3] | outcome [4] | max response [5] 6.53% | Potency [6] | Potency [7] | Potency [8] | Potency [9] | Potency [10]

C=CCc1cc(OC)c(O)c(C(=O)NCCO)c1
inactive: Potency [1] | Potency [2] | Potency [3] | outcome [4] | max response [5] 15.9% | Potency [6] | Potency [7] | Potency [8] | Potency [9] | Potency [10]

CCOC(=O)NCCC[Si](OCC)(OCC)OCC
inactive: Potency [1] | Potency [2] | Potency [3] | outcome [4] | max response [5] 4.72% | Potency [6] | Potency [7] | Potency [8] | Potency [9] | Potency [10]

CC(C)C(=O)OCC(C)(C)C(O)C(C)C (stereo not given)
inactive: Potency [1] | Potency [2] | Potency [3] | outcome [4] | max response [5] 8.54% | Potency [6] | Potency [7] | Potency [8] | Potency [9] | Potency [10]

COC(C)CCO (stereo not given)
inactive: Potency [1] | Potency [2] | Potency [3] | outcome [4] | max response [5] 6.13% | Potency [6] | Potency [7] | Potency [8] | Potency [9] | Potency [10]

O=C(C(Cl)Cl)N1CCOC12CCCCC2
inactive: Potency [1] | Potency [2] | Potency [3] | outcome [4] | max response [5] 12.9% | Potency [6] | Potency [7] | Potency [8] | Potency [9] | Potency [10]

C=CC1CO1 (stereo not given)
inactive: Potency [1] | Potency [2] | Potency [3] | outcome [4] | max response [5] 6.13% | Potency [6] | Potency [7] | Potency [8] | Potency [9] | Potency [10]

CCN[C@H]1CN(CCCOC)S(=O)(=O)c2sc(S(N)(=O)=O)cc21
inactive: Potency [1] | Potency [2] | Potency [3] | outcome [4] | max response [5] -0.402% | Potency [6] | Potency [7] | Potency [8] | Potency [9] | Potency [10]

Cc1nnc(SCC2=C(C(=O)O)N3C(=O)[C@@H](NC(=O)Cn4cnnn4)[C@H]3SC2)s1
inactive: Potency [1] | Potency [2] | Potency [3] | outcome [4] | max response [5] 6.83% | Potency [6] | Potency [7] | Potency [8] | Potency [9] | Potency [10]

CCCCN1C[C@H](O)[C@@H](O)[C@H](O)[C@H]1CO
inactive: Potency [1] | Potency [2] | Potency [3] | outcome [4] | max response [5] 5.15% | Potency [6] | Potency [7] | Potency [8] | Potency [9] | Potency [10]

OCc1ccccc1O
inactive: Potency [1] | Potency [2] | Potency [3] | outcome [4] | max response [5] -16.1% | Potency [6] | Potency [7] | Potency [8] | Potency [9] | Potency [10]

CCNCCO
inactive: Potency [1] | Potency [2] | Potency [3] | outcome [4] | max response [5] 9.13% | Potency [6] | Potency [7] | Potency [8] | Potency [9] | Potency [10]

O=CCCc1ccccc1
inactive: Potency [1] | Potency [2] | Potency [3] | outcome [4] | max response [5] 4.45% | Potency [6] | Potency [7] | Potency [8] | Potency [9] | Potency [10]
